# Rows were chosen to be rich in hits. Some 1.9% of all compounds tested hit in one or more screens of this group.
# ATG4B inhibitor = inhibitors of human ATG4B cysteine protease; Q9Y4P1; ATG4B cleavage of LC3-PLA2, NBD-HPC fluorescence, 1 h; inhibition, % at 8.33 µM; 340,000 tested, 0.51% active; AID 504462; in the data active = inhibition above about 40%
# Target sequence (Q9Y4P1 whole entry, looked up): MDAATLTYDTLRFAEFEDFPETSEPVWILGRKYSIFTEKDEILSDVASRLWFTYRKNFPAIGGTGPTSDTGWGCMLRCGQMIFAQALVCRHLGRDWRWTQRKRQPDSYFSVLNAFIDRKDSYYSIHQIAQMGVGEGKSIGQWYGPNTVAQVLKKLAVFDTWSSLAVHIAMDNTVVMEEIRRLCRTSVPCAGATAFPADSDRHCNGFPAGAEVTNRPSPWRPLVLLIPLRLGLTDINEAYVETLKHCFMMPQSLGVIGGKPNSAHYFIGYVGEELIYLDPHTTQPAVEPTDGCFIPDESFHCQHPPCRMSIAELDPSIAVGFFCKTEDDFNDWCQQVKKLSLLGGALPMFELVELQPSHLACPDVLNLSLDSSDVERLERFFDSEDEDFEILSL
# Vif imaging = inhibitors of HIV Vif | HEK293T cells, Vif self-association by quenched fluorescence, imaging, 24 h | inhibition, % at 7.49 µM | 340,000 tested, 0.35% active | AID 602346; in the data active = inhibition above about 50%, passing the limit was not always enough; inconclusive = no clear call, values can overlap the other calls; inactive = below about 31%
# NSD2 HMT inh = NSD2 (human) methyltransferase inhibition; O96028; NSD2 peptide methylation, AlphaScreen, 120 min; inhibition, % at 12.5 µM; 310,000 tested, 0.54% active; in the data active = inhibition above about 50%
# CaV13 FRET inh = Disruptors of the CACNA1D IQ motif to Ca2+-dependent inactivation inhibitor domain association, primary screening, Förster resonance energy transfer in intact living …; 340,000 tested, 0.098% active; inhibition, % at 12.3 µM; HEK cells, CFP/YFP FRET ICDI-IQ, plate reader, 10 min; percent FRET-ratio fall versus neutral wells;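 active = mean replicate inhibition of at least 30% and at least 1% of replicates passing that level; inconclusive = only one of the two criteria is met; inactive = neither criterion is met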
# DSG3 Ab inh = inhibitors of pemphigus antibody binding to human desmoglein-3. DSG3-coupled beads, scFv-anti-DSG3-GFP binding, flow cytometry; active compounds read low. P32926. binding (percent of control), % at 10 µM. 310,000 tested, 0.48% active;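 active = binding more than 3 SD below its plate's average and above zero; inconclusive = below that plate limit but binding exactly zero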;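 note: hits lower antibody fragment binding to DSG3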
# Glyco luc inh = N-linked glycosylation inhibition | D54 ERlucT glycosylation luciferase reporter, 24 h; percent of 100 nM tunicamycin response | reporter increase, % at 12.5 µM | 360,000 tested, 0.23% active | AID 588692;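 active = mean luciferase reporter signal, scaled so untreated is 0 and the glycosylation-blocking control 100, at or above a set limit in every replicate; inconclusive = mean reaches the limit but not every replicate does; inactive = mean below the limit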;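 note: luciferase carries N-glycosylation sites so blocking glycosylation raises the light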
# Hits are given with their value; – = inactive; ? = inconclusive; · = no result shown; + = active, no number.
SMILES,ATG4B inhibitor,Vif imaging,NSD2 HMT inh,CaV13 FRET inh,DSG3 Ab inh,Glyco luc inh
C=C(C)CSc1nc2c(c(=O)[nH]c(=O)n2C)n1Cc1ccccc1,–,–,·,–,–,–
Cc1c(Cl)c(=O)n2c(=O)c(Cl)c(C)n12,–,–,–,+,–,–
C=CCn1c(=O)c(C(=O)Nc2ccccc2C)c(O)c2ccccc21,–,–,–,–,–,–
CC12CCC(=O)C=C1CCC1C2C(O)CC2(C)C1CCC2(O)C(=O)CO (stereo not drawn),–,50,·,–,–,–
O=C(Nc1cccc2ccccc12)c1ccc([N+](=O)[O-])o1,–,–,–,–,–,27
COC(=O)CCCC1=CC2=CC(=O)C(C)(OC(=O)CCc3ccccc3)C(=O)C2=CO1 (stereo not drawn),–,–,·,·,–,–
O=C(c1ccccc1)N1CCN(c2ccc(NCc3ccc4c(c3)OCO4)cc2)CC1,–,–,·,56,–,–
O=c1c2ccccc2ncn1Cc1ccc(Cl)c(Cl)c1,–,–,–,–,–,–
CCCNC(=O)c1cc(S(=O)(=O)N2CCc3ccccc32)cn1C,–,·,·,–,–,–
O=C(CSc1nccc(-c2ccc(Br)cc2)n1)NCCc1ccccc1,–,–,–,–,69,–
CCC(C)C(=O)OC1CCC=C2C=CC(C)C(CCC3CC(O)CC(=O)O3)C21 (stereo not drawn),–,–,–,–,–,41
COCc1cc(C)nc(SCC(=O)Oc2ccc(Cl)cc2)c1C#N,–,–,–,47,–,–
CC(=O)N1CCc2c(sc(NC(=O)C3CCN(S(=O)(=O)c4cccs4)CC3)c2C(N)=O)C1,–,–,–,–,–,–
Nc1c(-c2ccccc2)c(CSc2nc3ccccc3[nH]2)nn1-c1ccc(Cl)cc1,–,–,–,–,–,–
Nc1nn(-c2ccccc2)c(N)c1N=Nc1cccc(F)c1,–,–,–,–,–,–
O=C(N/N=C/c1cccnc1)c1ccc(NC(=O)c2cccc(Cl)c2)cc1,–,–,–,–,–,–
CC(=O)Nc1ccc(NC(=O)COc2ccc(-c3ccc(C#N)cc3)cc2)cc1,–,55,–,–,–,–
O=C(NCC1CC1)NC(=O)c1c(F)cccc1Cl,–,50,–,–,–,–
Cc1ccccc1C(=O)Nc1ccc(C(=O)N/N=C/c2ccc(O)cc2)cc1,–,69.9,–,–,?,–
Cc1ccc(-n2ncc3c(=O)[nH]c(SCC(=O)N4CCN(c5ccccc5)CC4)nc32)cc1,–,–,–,·,-32,–
O=C(Nc1ccc2c(c1)C(=O)N(c1ccccc1)C2=O)c1cccs1,–,–,–,–,87,–
CC(C)CC(NC(=O)c1ccc(Cl)cc1)C(=O)OCC(=O)c1ccc2c(c1)NC(=O)CO2 (stereo not drawn),–,–,–,·,–,60.2
C=CCNc1nnnc2c1sc1nc(N3CCOCC3)c3c(c12)CCCC3,–,–,–,–,–,–
CCOc1ccc(N2CC(=O)SC2=S)cc1,–,–,–,–,–,–
Oc1ccc2c(c1)oc1cc(O)ccc12,–,·,·,–,–,–
SMILES,ATG4B inhibitor,Vif imaging,NSD2 HMT inh,CaV13 FRET inh,DSG3 Ab inh,Glyco luc inh
CCOc1ccc(CN2C(=O)c3ccccc3C2=O)cc1C(=O)Nc1nnc(SCC)s1,–,–,–,–,–,–
C/C(=N\NC(=O)Cc1ccccc1)c1cccs1,–,–,·,–,78,–
CSc1nnc(Cc2cc(=O)[nH]c(=O)[nH]2)n1-c1cc(C)ccc1C,–,–,–,–,·,–
CN(C(=O)c1ccc(Oc2ccc([N+](=O)[O-])cc2)cc1)C1CCCCC1,–,–,–,–,91.9,–
O=S(=O)(Nc1nc2ccccc2nc1NCc1ccco1)c1ccc(Cl)cc1,–,62,–,·,–,–
CCC(C)(C)NC(=O)CN(C(=O)c1snc(C(N)=O)c1N)c1ccc2c(c1)OCO2,–,–,–,–,–,–
N=C1/C(=C/c2ccc(-c3cccc(C(=O)O)c3)o2)C(=O)N=C2SC(CC(=O)N3CCOCC3)=NN12,–,–,84,–,–,–
O=C(CN1CCN(c2ccccc2O)CC1)Nc1ccc([N+](=O)[O-])cc1Br,–,–,–,–,94,–
CC(C)NC1=C(Cl)C(=O)c2ccccc2C1=O,–,63,–,·,–,–
CC1CCN(C(=O)COC(=O)c2nn(C)c(=O)c3ccccc23)CC1,–,–,–,–,–,–
CCOc1ccc(C(=O)c2cc([N+](=O)[O-])ccc2N2CCOCC2)cc1,–,74,·,–,·,–
CCOc1cc(/C=C2\N=C(SC)SC2=O)cc([N+](=O)[O-])c1OC(C)=O,–,–,·,·,–,–
Cc1cc(C)c(S(=O)(=O)N(C)CC(=O)N2CCCC2)c(C)c1,·,–,–,–,–,33.6
N=c1c(S(=O)(=O)c2ccc(Br)cc2)cc2c(=O)n3ccccc3nc2n1Cc1ccccc1,–,–,–,–,–,–
COc1ccc(C(=O)NCc2oc(-c3ccccc3)cc2C(=O)O)cc1,–,61.0,–,·,–,–
CCOc1ccc2ccccc2c1/C=N/NC(=O)c1cc(C)[nH]n1,–,–,–,–,–,–
COc1ccc(NC(=O)Cn2ncc(Cl)c(Cl)c2=O)cc1S(=O)(=O)N1CCOCC1,–,59,–,–,–,–
COc1ccccc1C(=O)NC1CCCCCCC1,–,–,–,–,–,–
O=C(CSc1nc2ccccc2n1CCc1ccccc1)c1ccc(O)c(O)c1,–,–,102,–,72,–
CSc1ccccc1OCc1cc(C(=O)NC2CCc3ccccc32)no1 (stereo not drawn),–,–,–,–,–,–
Cc1cccn2c(=O)c3cc(C(=O)NCCN4CCOCC4)c(=N)n(CCc4ccccc4)c3nc12,–,–,·,34.3,–,30.9
Cc1cccn2c(=O)c3cc(C(N)=S)c(=N)n(CCCOC(C)C)c3nc12,–,–,–,33.9,–,–
C=CCn1c(C)cc(C(=O)CSc2nc(N)cc(N)n2)c1C,–,–,–,–,–,–
Cc1ccc(S(=O)(=O)Nc2nc3ccccc3nc2NCc2ccco2)cc1,–,–,–,·,–,–
CC(=O)NC(Cc1c[nH]c2ccccc12)C(=O)NCc1ccco1 (stereo not drawn),–,–,–,–,–,–
CCn1c(CC(=O)Nc2ccccc2Cl)nnc1SCC(=O)NC1CCCC1,–,–,–,–,86,–
Cc1cc(C)c(C)c(OC(=O)c2sc(Cl)nc2C)c1,–,–,–,–,–,38.3
Nc1c(/C=C2/C=CC(=O)C(O)=C2)c(=O)nc2sc(CC(=O)N3CCCC3)nn12,–,–,118.5,–,–,–
